Measurements published in PubChem BioAssay (NCATS).
“And” between values parts separate entries of the source, which are not always exact repeats. Identical values can stand only once. Records with an inconclusive call do not appear. The source made the active and inactive calls. Unless noted, calls come from the whole dose curve; as a rule, active = well fitted curve in the direction sought with a large enough effect; inconclusive = small, poorly fitted or top-dose-only effect, or another doubt; inactive = no such curve, though single readings can be large; an effect the other way counts as inactive or inconclusive.

How the values were obtained:
[1] = AP1 Signaling Pathway (AID 357; active = well fitted curve in either direction with a large enough effect, not every such curve was filed as active;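 note: ME-180 reporter cells stimulated with EGF at its EC50 level; % is set by controls: 0 for no effect and ±100 for the full control effect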)
Method in brief: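 First, ME-180 AP-1-bla cells were cultured overnight at 37 °C in low-serum Opti-MEM. Next, titrated compounds with EC50 EGF were incubated 5 hours. Finally, CCF4 was added for 2.5 hours and the 460/530 nm ratio recorded.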

[2] = NFAT Signaling Pathway (AID 444; active = well fitted curve in either direction with a large enough effect, not every such curve was filed as active;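 note: carbachol stimulus at about its EC50 of 1 µM final; % is set by controls: 0 for no effect and ±100 for the full control effect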); details: Jurkat NFAT-bla M1, carbachol, beta-lactamase ratio, 5 h; at 17.2 µM (top of the series) unless noted
Method in brief: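 Jurkat cells with NFAT-driven β-lactamase reporter and co-expressed M1 receptor, stimulated with carbachol (final 1 uM, ~EC50), compound titration, 5 h at 37 °C. CCF4 loaded 1 h at RT; 460/530 nm ratio gave %activity and AC50.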

[3] = Stat Signaling Pathway (AID 446; active = well fitted curve in either direction with a large enough effect, not every such curve was filed as active;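 note: ME-180 cervical cancer cells given 40 pM IL-6 alongside compound; SIE-controlled beta-lactamase reporter measured as 460/530 nm FRET emission ratio; % is set by controls: 0 for no effect and ±100 for the full control effect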)
Method in brief: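 Screening format detects activators and inhibitors alike: ME-180 SIE-bla cells stimulated at 40 pM IL-6 for 5 hrs with compound, then dual-emission beta-lactamase read at 405 nm excitation.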

[4] = biological target: Glucocorticoid receptor (Homo sapiens) (UniProt P04150); assay: GR-GFP Redistribution (AID 450;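 active = compounds whose dose series gives a full or clear partial fitted curve of increased nuclear translocation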; note: potency is the fitted concentration of half-maximal effect); details: U2OS GR-GFP nuclear translocation, laser cytometry, 2 h
Chain of Glucocorticoid receptor (Homo sapiens) (P04150 whole entry, looked up, the tested form may be a part): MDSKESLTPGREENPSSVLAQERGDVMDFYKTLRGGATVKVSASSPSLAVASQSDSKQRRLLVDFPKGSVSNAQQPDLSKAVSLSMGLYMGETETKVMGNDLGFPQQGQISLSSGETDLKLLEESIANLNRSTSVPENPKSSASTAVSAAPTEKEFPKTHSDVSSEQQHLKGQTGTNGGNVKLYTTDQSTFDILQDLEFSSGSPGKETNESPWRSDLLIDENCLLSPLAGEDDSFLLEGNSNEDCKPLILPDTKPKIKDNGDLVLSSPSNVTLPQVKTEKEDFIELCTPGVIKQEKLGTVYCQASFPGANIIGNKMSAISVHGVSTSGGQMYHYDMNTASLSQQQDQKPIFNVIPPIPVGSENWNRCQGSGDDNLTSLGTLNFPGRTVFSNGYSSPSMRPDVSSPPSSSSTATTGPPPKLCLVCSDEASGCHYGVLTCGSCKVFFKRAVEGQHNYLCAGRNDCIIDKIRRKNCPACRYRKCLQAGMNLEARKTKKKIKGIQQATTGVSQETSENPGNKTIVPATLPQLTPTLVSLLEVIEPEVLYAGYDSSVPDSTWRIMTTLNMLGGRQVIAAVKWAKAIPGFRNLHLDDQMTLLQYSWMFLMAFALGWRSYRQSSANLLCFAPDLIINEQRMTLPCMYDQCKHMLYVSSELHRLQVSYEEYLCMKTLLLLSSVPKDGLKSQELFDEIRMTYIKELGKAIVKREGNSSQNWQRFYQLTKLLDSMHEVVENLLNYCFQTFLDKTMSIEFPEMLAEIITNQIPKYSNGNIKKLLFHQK

[5] = biological target: Glucocorticoid receptor (Homo sapiens) (UniProt P04150); assay: GR-EFC Redistribution (AID 451; calls by dose curve; note: potency is the fitted concentration of half-maximal effect); details: CHO-K1 GR-EFC translocation, beta-gal luminescence, 2 h
Method in brief: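 CHO-K1 cells expressing nuclear EA and GR-ED fragments of b-gal; compounds titrated up to 46 uM final, 2 h at 37 C. GR nuclear translocation read as complemented b-gal luminescence after 1 h RT detection.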

[6] = biological target: Mitogen-activated protein kinase 10 (Mus musculus) (UniProt Q61831); assay: JNK3 AlphaScreen Assay (AID 530; active = well fitted curve in either direction with a large enough effect, not every such curve was filed as active;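 note: kinase came from lysate of stimulated human HepG2 cells; signal reports phosphorylation of biotinylated GST-cJun 1-79 at Ser73 with 10 µM ATP; % is set by controls: 0 for no effect and ±100 for the full control effect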)
Method in brief: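 Pre-activated (IL-1β/TNFα) JNK3 in HepG2 lysates phosphorylates biotin-GST-cJun(1-79), 10 uM ATP; anti-phospho-cJun(Ser73) AlphaScreen read at room temperature, pH 7.6 Tris buffer. Compounds pre-incubated 15 min as titrations.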

[7] = biological target: 3',5'-cyclic-AMP phosphodiesterase 4B (Homo sapiens) (UniProt Q07343); assay: qHTS Assay for Inhibitors of PDE-IV (AID 607; active = well fitted activation curve with a large enough effect in the main read-out, with a control signal flat, not every such curve was filed as active; note: % of control where 0% means no effect)
Chain of 3',5'-cyclic-AMP phosphodiesterase 4B (Homo sapiens) (Q07343 whole entry, looked up): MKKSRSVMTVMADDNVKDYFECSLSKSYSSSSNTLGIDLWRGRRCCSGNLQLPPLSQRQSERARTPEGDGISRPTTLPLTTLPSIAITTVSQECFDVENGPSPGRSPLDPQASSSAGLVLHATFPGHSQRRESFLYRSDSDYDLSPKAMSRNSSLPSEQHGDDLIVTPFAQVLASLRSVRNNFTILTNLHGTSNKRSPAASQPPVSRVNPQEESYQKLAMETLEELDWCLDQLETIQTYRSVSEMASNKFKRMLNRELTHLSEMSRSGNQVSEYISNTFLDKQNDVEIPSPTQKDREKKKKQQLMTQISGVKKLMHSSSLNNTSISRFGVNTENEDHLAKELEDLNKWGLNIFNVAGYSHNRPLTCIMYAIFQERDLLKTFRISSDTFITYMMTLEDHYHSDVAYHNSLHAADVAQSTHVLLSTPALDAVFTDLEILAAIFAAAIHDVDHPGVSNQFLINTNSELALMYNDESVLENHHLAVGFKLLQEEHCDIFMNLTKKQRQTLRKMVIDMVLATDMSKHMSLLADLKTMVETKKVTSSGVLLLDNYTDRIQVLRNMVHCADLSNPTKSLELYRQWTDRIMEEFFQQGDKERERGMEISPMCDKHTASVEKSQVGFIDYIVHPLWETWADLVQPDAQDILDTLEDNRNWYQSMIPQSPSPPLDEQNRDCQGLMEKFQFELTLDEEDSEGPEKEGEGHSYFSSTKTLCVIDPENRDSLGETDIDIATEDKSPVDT
Method in brief: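 The readout is membrane depolarisation from a cAMP-sensing CNG channel, detected with a potential dye at ex 535/em 590. Cells were HEK293-derived (endogenous PDE-IV) at 1000 cells/well, titrated up to 22.9 uM final.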

[8] = qHTS Assay for Lipid Storage Modulators (AID 1519; calls by dose curve); details: Drosophila S3 cells, BODIPY lipid droplet/cell ratio, laser cytometry, cells loaded with oleic acid; for activity change, negative = inhibition: at 25.7 µM (top of the series)
Method in brief: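 Cells seeded at 5,000 per well were treated with compounds over a concentration series and loaded with oleic acid (400 uM, as added). Lipid droplet fluorescence (488 nm excitation, 500-530 nm channel) was read by laser-scanning cytometry and normalized to 20 uM Triacsin C.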

[9] = biological target: ATP-dependent 6-phosphofructokinase (Trypanosoma brucei brucei) (UniProt O15648); assay: qHTS Assay to Find Inhibitors of T. brucei phosphofructokinase: hit validation (AID 492961)
Chain of ATP-dependent 6-phosphofructokinase (Trypanosoma brucei brucei) (O15648 whole entry, looked up): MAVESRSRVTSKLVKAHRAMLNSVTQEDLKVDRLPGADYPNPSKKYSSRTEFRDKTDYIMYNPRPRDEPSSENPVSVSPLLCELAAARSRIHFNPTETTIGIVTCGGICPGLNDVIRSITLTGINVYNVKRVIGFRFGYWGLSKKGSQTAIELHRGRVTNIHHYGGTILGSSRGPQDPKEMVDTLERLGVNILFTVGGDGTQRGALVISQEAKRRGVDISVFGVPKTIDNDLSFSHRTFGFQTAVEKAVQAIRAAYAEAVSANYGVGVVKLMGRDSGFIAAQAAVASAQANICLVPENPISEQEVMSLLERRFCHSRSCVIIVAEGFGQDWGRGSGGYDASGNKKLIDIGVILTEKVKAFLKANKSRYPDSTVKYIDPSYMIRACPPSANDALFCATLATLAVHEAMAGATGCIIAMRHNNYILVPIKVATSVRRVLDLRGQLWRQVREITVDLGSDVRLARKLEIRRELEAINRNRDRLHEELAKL
Method in brief: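 Inhibition of parasite PFK is measured as reduced ADP formation, quantified via luciferase after ATP depletion. Assay used 0.1 mM ATP, 0.5 mM F6P, 1.25 nM enzyme, 45 min incubation.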

[10] = biological target: Ubiquitin carboxyl-terminal hydrolase 1 (Homo sapiens) (UniProt O94782); assay: Inhibitors of USP1/UAF1: Pilot qHTS (AID 504865);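 note: rhodamine fluorescence freed from ubiquitin-rhodamine substrate followed over time; top concentration of the series differs between compounds; % is set by controls: 0 for no effect and ±100 for the full control effect; nearly all actives have a fitted effect of over 35% in size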
Chain of Ubiquitin carboxyl-terminal hydrolase 1 (Homo sapiens) (O94782 whole entry, looked up): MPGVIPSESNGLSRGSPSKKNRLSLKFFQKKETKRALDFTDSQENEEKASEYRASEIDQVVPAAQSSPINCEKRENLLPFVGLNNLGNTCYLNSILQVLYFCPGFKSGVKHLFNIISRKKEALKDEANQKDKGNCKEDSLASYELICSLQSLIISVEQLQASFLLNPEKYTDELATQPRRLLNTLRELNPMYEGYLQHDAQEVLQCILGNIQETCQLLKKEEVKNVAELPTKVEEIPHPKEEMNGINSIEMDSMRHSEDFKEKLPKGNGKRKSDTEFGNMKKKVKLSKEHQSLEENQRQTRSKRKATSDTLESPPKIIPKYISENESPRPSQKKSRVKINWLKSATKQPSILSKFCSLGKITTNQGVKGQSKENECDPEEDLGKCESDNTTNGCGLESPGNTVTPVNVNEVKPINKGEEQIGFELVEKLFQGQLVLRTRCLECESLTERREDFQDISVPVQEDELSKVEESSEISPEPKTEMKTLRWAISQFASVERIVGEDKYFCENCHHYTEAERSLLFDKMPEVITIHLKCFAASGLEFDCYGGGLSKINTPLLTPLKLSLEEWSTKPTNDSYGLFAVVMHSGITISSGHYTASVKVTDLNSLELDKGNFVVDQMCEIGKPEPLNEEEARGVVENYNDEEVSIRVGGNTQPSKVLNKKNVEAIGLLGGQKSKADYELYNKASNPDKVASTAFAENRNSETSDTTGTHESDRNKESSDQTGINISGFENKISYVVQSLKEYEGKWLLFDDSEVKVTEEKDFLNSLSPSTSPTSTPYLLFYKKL
Method in brief: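 1nM USP1/UAF1 + cpd, 15 min RT; start w/ Ub-Rho 150nM final; kinetic FL 480/540 nm, 6 reads q60 s. Buffer 50mM HEPES pH 7.8, 0.5mM EDTA, 1mM TCEP, 0.01% Tween-20, 0.1 mg/ml BSA.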

[11] = biological target: Luciferin 4-monooxygenase (Photinus pyralis) (UniProt P08659); assay: Biochemical firefly luciferase enzyme assay for NPC (AID 624030);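 note: purified P. pyralis luciferase at 10 nM with luciferin and ATP substrate; 0% = DMSO and -100% = full luciferase inhibition by PTC124 control; nearly all actives have a fitted effect of over 70% in size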
Chain of Luciferin 4-monooxygenase (Photinus pyralis) (P08659 whole entry, looked up): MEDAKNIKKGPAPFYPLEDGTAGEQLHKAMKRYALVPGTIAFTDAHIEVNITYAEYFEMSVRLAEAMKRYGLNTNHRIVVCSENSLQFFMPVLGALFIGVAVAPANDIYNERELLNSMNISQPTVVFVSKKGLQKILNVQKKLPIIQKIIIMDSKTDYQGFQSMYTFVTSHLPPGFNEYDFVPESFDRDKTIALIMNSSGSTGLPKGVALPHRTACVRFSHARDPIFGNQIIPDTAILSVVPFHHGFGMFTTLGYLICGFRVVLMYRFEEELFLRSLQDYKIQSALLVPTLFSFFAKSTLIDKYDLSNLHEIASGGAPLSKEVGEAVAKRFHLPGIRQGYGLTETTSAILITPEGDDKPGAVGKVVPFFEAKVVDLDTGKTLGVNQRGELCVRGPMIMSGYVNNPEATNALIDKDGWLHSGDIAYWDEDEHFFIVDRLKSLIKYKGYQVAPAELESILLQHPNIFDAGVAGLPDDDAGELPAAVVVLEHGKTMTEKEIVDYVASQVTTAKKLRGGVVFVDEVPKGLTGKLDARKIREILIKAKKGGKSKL
Method in brief: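 Purified P. pyralis luciferase at 10 nM in 50 mM Tris Acetate (final), luminescence read within 5 minutes of enzyme addition to compounds. Activity normalised to PTC124 versus DMSO; concentration-response curves classed by r2, magnitude and activity.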

[12] = qHTS profiling for inhibitors of Plasmodium falciparum proliferation (AID 504749); note: nearly all actives have a fitted effect of over 60% in size; note: potency is the fitted concentration of half-maximal effect;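 for activity, negative = inhibition: 0% = DMSO vehicle and full inhibition = artemisinin control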; details: P. falciparum in erythrocytes, SYBR Green DNA, 72 h
Method in brief: (§1)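 P. falciparum-infected erythrocytes (0.3% parasitemia, 2.5% hematocrit) incubated with compound 72 h at 37 C, 5% CO2. Parasite DNA detected by SYBR Green after lysis, overnight at room temperature; normalised to 0.29 uM artemisinin and DMSO.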

[13] = system: C2A; assay: as above; details: P. falciparum in erythrocytes, SYBR Green DNA, 72 h; series mostly up to 12.8 µM
Method in brief: as §1

[14] = system: CP238; assay: as above; details: P. falciparum in erythrocytes, SYBR Green DNA, 72 h; series mostly up to 12.8 µM
Method in brief: as §1

[15] = system: CP252; assay: as above; details: P. falciparum in erythrocytes, SYBR Green DNA, 72 h; series mostly up to 12.8 µM
Method in brief: as §1

[16] = system: DIV14; assay: as above; details: P. falciparum in erythrocytes, SYBR Green DNA, 72 h; series mostly up to 12.8 µM
Method in brief: as §1

[17] = system: JCK; assay: as above; details: P. falciparum in erythrocytes, SYBR Green DNA, 72 h; series mostly up to 12.8 µM
Method in brief: as §1

[18] = system: N140; assay: as above; details: P. falciparum in erythrocytes, SYBR Green DNA, 72 h; series mostly up to 12.8 µM
Method in brief: as §1

[19] = system: SC27B; assay: as above; details: P. falciparum in erythrocytes, SYBR Green DNA, 72 h; series mostly up to 12.8 µM
Method in brief: as §1

[20] = system: W2; assay: as above; details: P. falciparum in erythrocytes, SYBR Green DNA, 72 h; series mostly up to 12.8 µM
Method in brief: as §1

[21] = measured here: cell count channel max response
[22] = measured here: lipid channel max response
[23] = at 12.8 µM (top of the series), parasite line A
[24] = at 12.8 µM (top of the series), parasite line B

CN[C@H]1[C@@H](O)[C@@H](NC)[C@@H]2O[C@@]3(O)C(=O)C[C@@H](C)O[C@H]3O[C@H]2[C@H]1O
1.41%: max response [8, 21]
inactive: outcome [1] | activity change, negative = inhibition [2] -11.9% | outcome [3] | Potency [4] > 20.6 µM | Potency [5] > 20.6 µM | Potency [6] | outcome [7] | activity change, negative = inhibition [8] 0.684% | outcome [9] | Potency [10] | Potency [11] | activity, negative = inhibition [12, 23] -10.3% | activity, negative = inhibition [12, 24] -0.369% | Potency [13] | Potency [14] | Potency [15] | Potency [16] | Potency [17] | Potency [18] | Potency [19] | Potency [20]
2.93%: max response [8, 22]

C[C@@H](C(=O)O)c1ccc(N2Cc3ccccc3C2=O)cc1
-10.4%: max response [8, 22]
-8.47%: max response [8, 21]
inactive: outcome [1] | activity change, negative = inhibition [2] 11.8% | outcome [3] | Potency [4] > 20.6 µM | Potency [5] > 20.6 µM | Potency [6] | outcome [7] | activity change, negative = inhibition [8] -0.476% | Potency [10]

CC(=C(CCOP(=O)(O)O)SC(=O)c1ccccc1)N(C=O)Cc1cnc(C)nc1N
inactive: outcome [1] | activity change, negative = inhibition [2] 2.39% | outcome [3] | Potency [4] > 20.6 µM | Potency [5] > 20.6 µM | Potency [6] | outcome [7] | activity change, negative = inhibition [8] 0.981% | outcome [9] | Potency [10] | Potency [11] | activity, negative = inhibition [12, 23] -4.37% | activity, negative = inhibition [12, 24] 20.3% | Potency [13] | Potency [14] | Potency [15] | Potency [16] | Potency [17] | Potency [18] | Potency [19] | Potency [20]
-2.64%: max response [8, 22]
-3.81%: max response [8, 21]

O=C(O)CCCC[C@H]1SC[C@H]2NC(=O)N[C@@H]21
0.0876%: max response [8, 22]
inactive: outcome [1] | activity change, negative = inhibition [2] 2.95% | outcome [3] | Potency [4] > 20.6 µM | Potency [5] > 20.6 µM | outcome [7] | activity change, negative = inhibition [8] -3.62% | Potency [10]
5.29%: max response [8, 21]

C=C1C[C@@]23C[C@]1(O)CC[C@@H]2[C@]12C=C[C@@H](O)[C@](C)(C(=O)O1)[C@H]2[C@H]3C(=O)O
inactive: outcome [1] | activity change, negative = inhibition [2] -11.2% | outcome [3] | Potency [4] > 20.6 µM | Potency [5] > 20.6 µM | Potency [6] | outcome [7] | activity change, negative = inhibition [8] 1.67% | Potency [10]
0.159%: max response [8, 21]
3.63%: max response [8, 22]

CCN[C@@H]1CN(CCCOC)S(=O)(=O)c2sc(S(N)(=O)=O)cc21
-3.42%: max response [8, 21]
-8.18%: max response [8, 22]
inactive: outcome [1] | activity change, negative = inhibition [2] -3.14% | outcome [3] | Potency [5] > 20.6 µM | Potency [6] | outcome [7] | activity change, negative = inhibition [8] 1.92% | outcome [9] | Potency [10] | Potency [11] | activity, negative = inhibition [12, 23] -7.28% | activity, negative = inhibition [12, 24] 4.88% | Potency [13] | Potency [14] | Potency [15] | Potency [16] | Potency [17] | Potency [18] | Potency [19] | Potency [20]

CCCC(=O)Nc1ncnc2c1ncn2[C@@H]1O[C@H]2COP(=O)(O)O[C@@H]2[C@@H]1OC(=O)CCC
-4.54%: max response [8, 22]
inactive: outcome [1] | activity change, negative = inhibition [2] 16.7% | outcome [3] | Potency [4] > 20.6 µM | Potency [5] > 20.6 µM | Potency [6] | outcome [7] | activity change, negative = inhibition [8] -1.42% | Potency [10]
-2.67%: max response [8, 21]

CC(=O)OCC(=O)[C@@]1(OC(C)=O)[C@H](C)C[C@H]2[C@@H]3C[C@H](F)C4=CC(=O)C=C[C@@]4(C)[C@]3(F)[C@H](O)C[C@@]21C
inactive: outcome [1] | activity change, negative = inhibition [2] 4% | outcome [3] | Potency [6] | outcome [7] | activity change, negative = inhibition [8] -2.11% | Potency [10]
active: Potency [4] 0.00203 µM | Potency [5] 0.0775 µM
-15.4%: max response [8, 21]
-17.2%: max response [8, 22]

Cc1ccc2c(c1)c1c3n2CCN[C@H]3CCC1
-6.69%: max response [8, 22]
-5.65%: max response [8, 21]
inactive: outcome [1] | activity change, negative = inhibition [2] -11.2% | outcome [3] | Potency [4] > 20.6 µM and > 46 µM | Potency [5] > 20.6 µM and > 46 µM | Potency [6] | outcome [7] | activity change, negative = inhibition [8] -2.69% | outcome [9] | Potency [10] | Potency [11] | activity, negative = inhibition ([12]; at 28.7 µM (top of the series), parasite line A) -1.32% | activity, negative = inhibition ([12]; at 28.7 µM (top of the series), parasite line B) 1.18% | Potency [13] | Potency [14] | Potency [15] | Potency [17] | Potency [18] | Potency [19]
active: Potency [16] 6.01 µM

Cc1onc(-c2ccccc2Cl)c1C(=O)N[C@H]1C(=O)N2[C@H]1SC(C)(C)[C@H]2C(=O)O
6.25%: max response [8, 21]
7.41%: max response [8, 22]
inactive: outcome [1] | activity change, negative = inhibition [2] -2.89% | outcome [3] | Potency [4] > 20.6 µM | Potency [5] > 20.6 µM | Potency [6] | outcome [7] | activity change, negative = inhibition [8] -0.309% | outcome [9] | Potency [10] | Potency [11] | activity, negative = inhibition [12, 23] 10.5% | activity, negative = inhibition [12, 24] 7.79% | Potency [13] | Potency [14] | Potency [15] | Potency [16] | Potency [17] | Potency [18] | Potency [19] | Potency [20]
